Compounds without any hit were thinned out: in the full panel of roughly 83,000, 20% have a hit.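 Method: cells in 96-well plates; compound added at one concentration; 48 h incubation; percent growth measured; values under 10 scored active.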 Active and inactive are the calls of the source.

This experiment concerns NCI-H322M lung. Kind of experiment: NCI-60 one-dose screen, 48 h (100 = growth as untreated, 0 = no growth, -100 = all killed). As to conditions: 10 µM unless noted. The procedure: Growth inhibition of the NCI-H322M human Non-Small Cell Lung tumor cell line is measured as a screen for anti-cancer activity. Cells are grown in 96 well plates and exposed to the test compound for 48 hours. Compounds are tested at a single concentration, which is 10^-5 M for most compounds. The reported endpoint is percent growth (GI% or GIPRCNT), where numbers from 0 - 100% represent growth inhibition, and numbers from -100% - 0 represent cell death. For example, a value of 40 represents 60% growth inhibition. A value of 0 means no net growth occurred over the course of the experiment. A value of -40 indicates 40% of cells at the beginning of the experiment died by the end of the experiment. A value of -100 means all cells are dead at the end of the experiment.
NCI-60 Human Tumor Cell Lines Screen was performed using the standard one-dose NCI protocol, which is described in more detail at https://dtp.cancer.gov/discovery_development/nci-60/default.htm.
Compounds with GIPRCNT values below 10 were considered active. Activity score was based on GIPRCNT using the following formula: […]
Score is 0 for GIPRCNT values of 100 or above, 50 for GIPRCNT values of 0, and 100 for GIPRCNT values of -100.
`COc1cc(/C=C/c2ccccc2)cc(OC)c1`: the growth is 114% (inactive). With `CCCCn1c(=O)c(-c2cc(-c3ccc(Cl)cc3)nc(-c3ccc(Cl)cc3)c2)cc2cc(C)ccc21`, the growth was 95.5% (inactive). `COc1ccc(N2C(=O)C(Oc3ccccc3)C2c2ccc(C)cc2)cc1` (stereo not given): the growth was 103% (inactive). Regarding `CCc1cccc2c1S/C(=C/c1ccc(Cl)cc1)C2=O`, the growth was 85.4% (inactive). `CCOC(=O)C1=C(N)Oc2c(sc3c(CC)cccc23)C1c1ccc(F)cc1` (stereo not given): the growth was 67.2% (inactive). For the molecule `CCN1C(=O)N(CC)C2Nn3c(s/c(=C4\C(=O)N(CCC(C)C)c5ccccc54)c3=O)=NC21` (stereo not given), the growth is 92.4% (inactive). With `c1ccc2cc(C[n+]3ccn(CCCCCCn4cc[n+](Cc5ccc6ccccc6c5)c4)c3)ccc2c1`, the growth is 76.2% (inactive).

As to `CCOC(=O)c1c(C)oc2ncnc(N3CCN(C(=O)COc4ccc(C(C)(C)C)cc4)CC3)c12`, the growth was 88.8% (inactive). The value for `Cc1c(C(=O)NCCN2CCOCC2)cn2ncnc(Oc3ccc(NC(=O)Nc4ccc(Cl)c(C(F)(F)F)c4)cc3)c12` was 73.8% (inactive); that for `COc1ccc(NC2=C(Br)C(=O)C(C)=C(C)C2=O)cc1` was 89.9% (inactive); that for `COc1cccc2nc3n(c12)C(c1c(F)cccc1F)SC3` (stereo not given) was 102% (inactive). Consider `c1ccc(CO[C@H]2CO[C@H]3[C@@H]2OC[C@@H]3Oc2ccc(Nc3ncnc4ccsc34)cc2)cc1`, for which the growth was 93.1% (inactive). `COc1cccc(OC)c1C(=O)N[C@@H]1C(=O)N2[C@@H]1SC(C)(C)[C@@H]2C(=O)O`: the growth is 95.6% (inactive). Take `OC(COc1ccccc1Cl)CN1CCN(c2cccc(Cl)c2)CC1` (stereo not given): the growth is 108% (inactive). As for `CC1(C)C2CC1C1(/C=N\Nc3ccccc3)C(C2)C(C#N)(C#N)C1(C#N)C#N` (stereo not given), the growth was 80.4% (inactive).

As to `O=C(N/N=C/[C@H](O)[C@H](O)[C@H](O)CO)c1ccc(NC(=O)c2cccnc2)cc1`, the growth was 105% (inactive). Take `COc1cc(/C=C2\C(=O)Nc3ccc(Br)cc32)cc(OC)c1OC`: the growth is 76.1% (inactive). With `Nc1cc2c(cc1Br)-c1cc(Cl)ccc1C2=O`, the growth is 102% (inactive). `C/C(=C(/c1ccccc1)c1ccc(N2C(=O)c3cccc4c(N5CCN(C)CC5)ccc(c34)C2=O)cc1)c1ccccc1`: the growth is 99.9% (inactive). As for `c1ccc2cc(C[n+]3ccn(CCCCCCCCCCCCn4cc[n+](Cc5ccc6ccccc6c5)c4)c3)ccc2c1`, the figure is -18.4% (active); as for `O=C1c2cccc3cccc(c23)C(=O)N1Nc1nc(NC2CCCCC2)nc(N2CCOCC2)n1`, 93.4% (inactive). As for `O=C(Nc1ccc(Br)cc1F)c1cc(Br)ccc1O`, the figure is -4.81% (active). For the molecule `Cc1ccc(-c2nc3c(c(-c4ccccc4)nn3-c3ccccc3)c(-c3ccc(O)cc3)c2C#N)cc1`, the growth is 88.5% (inactive).

As to `O=C1CN(CCN2CC(=O)N(Cc3ccccc3)C(=O)C2)CC(=O)N1Cc1ccccc1`, the growth was 104% (inactive).

`CCN1C(=O)N(CC)C2Nn3c(s/c(=C4\C(=O)N(CC(C)C)c5ccccc54)c3=O)=NC21` (stereo not given): the growth was 64.9% (inactive). For the molecule `CCOc1ccc2nc(SCc3nc4n(n3)S(=O)(=O)c3ccccc3N4C)sc2c1`, the growth is 38.6% (inactive). As for `CCCCOc1nc2ccc(OC)cc2cc1-c1cc(-c2ccc(Cl)cc2)nc(-c2ccc(Cl)cc2)c1`, the growth was 99.7% (inactive). On to `O=C(N/N=C/c1ccc(Cl)cc1)c1ccc(C(F)(F)F)nc1Nc1cccc(C(F)(F)F)c1`, for which the growth is 8.21% (active). The value for `CC(C)(C)NC(=O)C(OC(=O)c1cccc(Cl)c1)c1ccc(Cl)cc1` (stereo not given) was 98% (inactive); that for `CCOC(=O)c1cn2ncnc(Oc3ccc(NC(=O)NCCN(CC)CC)c(Cl)c3)c2c1C` was 98.7% (inactive); that for `COc1nc2ccc(C)cc2cc1-c1nc2c(cnn2-c2ccc(Br)cc2)c(=O)[nH]1` was 72.7% (inactive). With `Cc1ccc(-c2nc(N3CCN(C(=O)Nc4ccc(Cl)c(C(F)(F)F)c4)CC3)c3ccccc3n2)cc1`, the growth is 64.3% (inactive).

Take `CNC(=O)c1cc(-n2ccc3cc(NC(=O)c4ccc(N5CCOCC5)c(C(F)(F)F)c4)ccc32)ccn1`: the growth is 91.5% (inactive). As to `CCOC(=O)c1c(C)nc2c(c1N)CC(=O)N2Cc1ccc(F)cc1`, the growth is 107% (inactive). Consider `COc1ccc2c(c1OC)C(=O)O[C@H]2[C@H]1c2c(cc3c(c2OC)OCO3)CCN1C`, for which the growth is 104% (inactive). Take `Cc1ccc(/C=C(\C#N)n2nc3cccc(F)c3n2)cc1`: the growth was 88.7% (inactive). For the molecule `Cc1ccc2sc3c(NCCCN)nc4ccccc4c3c(=O)c2c1`, the growth was 69.2% (inactive). As for `O=c1c2cc(F)ccc2sc2c(NCCCNCCO)nc3ccccc3c12`, the growth was 50% (inactive). The value for `Cc1c(C(=O)NCCCc2ccccc2)sc2ncc(-c3ccc(Br)cc3)n12` was 100% (inactive).

With `O=c1cc(SCc2ccccc2)nc[nH]1`, the growth is 105% (inactive).
